The text below walks through data of PubChem BioAssay.

Experiment [1] is described as follows: E. coli DRC41 culture turbidity changes, primary screen, E. coli filamentation inducer project, strain DRC41, OD650, 48 h (AID 1152).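 Further: E. coli MC1000 strain DRC41 lacking acrAB efflux pump and sulA.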 The note with it: E. coli DRC41 (acrAB sulA), higher = more signal, called active from +8 up or from −8 down.
Experiment [2] is described as follows: small-molecule binders of probe aLefty1, primary screen, biochemical, small-molecule microarray, 635/667 nm fluorescence (AID 1153).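 Further: score merges spot fluorescence with signal-to-noise ratio from the scanned slide images.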 The note with it: higher = more signal.
Experiment [3] is described as follows: PSAC antagonists in infected red cells, primary screen, cell-based, P. falciparum Indochina, OD700, 1 h (AID 1154). The note with it: P. falciparum Indochina infected RBC osmotic lysis, higher = more signal, called active from +8 up or from −8 down.
Experiment [4] is described as follows: PSAC antagonists in infected red cells, primary screen, cell-based, P. falciparum Indochina, OD700, 2 h (AID 1155).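 Further: lysis reports solute entry through the parasite surface anion channel PSAC; channel blockers reduce lysis of infected cells.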 The note with it: P. falciparum Indochina infected erythrocytes, osmotic lysis OD700; higher = more signal, called active from +8 up or from −8 down.
Experiment [5] can be described thus: osmotic lysis modulators in infected erythrocytes, primary screen, PSAC antagonist project, cell-based, P. falciparum Indochina, OD700, 3 h (AID 1156). The note with it: higher = more signal, called active from +8 up or from −8 down.
The nature of experiment [6]: PSAC antagonists in infected red cells, primary screen, cell-based, P. falciparum Indochina, OD700, 18 h (AID 1157). The note with it: P. falciparum Indochina infected erythrocytes, osmotic lysis OD700, 18 h; higher = more signal, called active from +8 up or from −8 down.
Experiment [7] can be described thus: modulators of S6 phosphorylation in cells, primary screen, cell-based, A549, cytoblot, luminescence, serum-stimulated (AID 1158).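 Further: serum-stimulated A549 lung adenocarcinoma cells; signal is phosphorylated S6 detected by cytoblot immunostaining with HRP secondary.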 The note with it: A549 phospho-S6 cytoblot, 5 h, higher = more signal.
In experiment [8] the target is NADPH oxidase 2 (Homo sapiens) (UniProt P04839). Briefly: NOX2-dependent H2O2 signal modulators, primary screen, NOX inhibitor project, cell-based, HEK293-NOX2, PMA-stimulated, Amplex Red fluorescence (AID 1159). Further: test concentration not given here. The note with it: 45 min, higher = more signal, called active from +8 up or from −8 down.
NADPH oxidase 2 (Homo sapiens), sequence (P04839 whole entry, looked up): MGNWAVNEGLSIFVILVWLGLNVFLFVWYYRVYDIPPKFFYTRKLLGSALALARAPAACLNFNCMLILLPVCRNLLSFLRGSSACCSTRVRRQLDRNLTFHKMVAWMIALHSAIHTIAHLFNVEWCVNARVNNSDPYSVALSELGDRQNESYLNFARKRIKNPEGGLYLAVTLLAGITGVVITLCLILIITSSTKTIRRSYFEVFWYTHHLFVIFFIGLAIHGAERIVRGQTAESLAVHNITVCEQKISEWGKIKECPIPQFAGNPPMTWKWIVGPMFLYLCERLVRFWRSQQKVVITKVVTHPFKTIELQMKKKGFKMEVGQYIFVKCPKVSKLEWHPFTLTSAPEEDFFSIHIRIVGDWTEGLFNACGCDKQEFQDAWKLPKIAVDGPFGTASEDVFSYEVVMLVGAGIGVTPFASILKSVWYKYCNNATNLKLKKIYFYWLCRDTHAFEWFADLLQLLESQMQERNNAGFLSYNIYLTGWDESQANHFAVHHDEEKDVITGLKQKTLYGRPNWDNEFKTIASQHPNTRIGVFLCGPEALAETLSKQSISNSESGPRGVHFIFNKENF
The target in experiment [9] is NADPH oxidase 4 (Homo sapiens) (UniProt Q9NPH5). As to the kind of experiment: NOX4-dependent H2O2 signal modulators, primary screen, NOX inhibitor project, cell-based, HEK293-NOX4, tetracycline-induced, Amplex Red fluorescence (AID 1160). The note with it: 45 min, higher = more signal, called active from +8 up or from −8 down.
NADPH oxidase 4 (Homo sapiens), sequence (Q9NPH5 whole entry, looked up): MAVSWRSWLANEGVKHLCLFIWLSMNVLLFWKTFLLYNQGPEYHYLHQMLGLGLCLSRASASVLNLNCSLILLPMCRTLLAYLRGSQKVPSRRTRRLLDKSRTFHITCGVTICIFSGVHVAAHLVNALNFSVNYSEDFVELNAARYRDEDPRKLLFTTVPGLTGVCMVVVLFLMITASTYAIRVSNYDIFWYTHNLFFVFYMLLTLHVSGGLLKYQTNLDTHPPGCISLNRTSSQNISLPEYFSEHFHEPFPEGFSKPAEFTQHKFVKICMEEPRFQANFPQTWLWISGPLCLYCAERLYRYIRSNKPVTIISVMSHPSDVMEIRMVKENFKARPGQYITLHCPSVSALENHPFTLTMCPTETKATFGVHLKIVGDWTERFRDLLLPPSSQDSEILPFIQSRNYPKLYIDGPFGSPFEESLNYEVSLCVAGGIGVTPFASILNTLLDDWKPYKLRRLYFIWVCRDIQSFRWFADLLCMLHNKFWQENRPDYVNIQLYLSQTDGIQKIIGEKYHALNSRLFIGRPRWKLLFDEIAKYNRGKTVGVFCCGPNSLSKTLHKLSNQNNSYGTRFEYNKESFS
The target of experiment [10] is NADPH oxidase 5 (Homo sapiens) (UniProt Q96PH1). Briefly: NOX5-dependent H2O2 signal modulators, primary screen, NOX inhibitor project, cell-based, HEK293-NOX5, Amplex Red fluorescence (AID 1161). The settings on record: HEK293-NOX5, ionomycin, 45 min, higher = more signal.
NADPH oxidase 5 (Homo sapiens), sequence (Q96PH1 whole entry, looked up): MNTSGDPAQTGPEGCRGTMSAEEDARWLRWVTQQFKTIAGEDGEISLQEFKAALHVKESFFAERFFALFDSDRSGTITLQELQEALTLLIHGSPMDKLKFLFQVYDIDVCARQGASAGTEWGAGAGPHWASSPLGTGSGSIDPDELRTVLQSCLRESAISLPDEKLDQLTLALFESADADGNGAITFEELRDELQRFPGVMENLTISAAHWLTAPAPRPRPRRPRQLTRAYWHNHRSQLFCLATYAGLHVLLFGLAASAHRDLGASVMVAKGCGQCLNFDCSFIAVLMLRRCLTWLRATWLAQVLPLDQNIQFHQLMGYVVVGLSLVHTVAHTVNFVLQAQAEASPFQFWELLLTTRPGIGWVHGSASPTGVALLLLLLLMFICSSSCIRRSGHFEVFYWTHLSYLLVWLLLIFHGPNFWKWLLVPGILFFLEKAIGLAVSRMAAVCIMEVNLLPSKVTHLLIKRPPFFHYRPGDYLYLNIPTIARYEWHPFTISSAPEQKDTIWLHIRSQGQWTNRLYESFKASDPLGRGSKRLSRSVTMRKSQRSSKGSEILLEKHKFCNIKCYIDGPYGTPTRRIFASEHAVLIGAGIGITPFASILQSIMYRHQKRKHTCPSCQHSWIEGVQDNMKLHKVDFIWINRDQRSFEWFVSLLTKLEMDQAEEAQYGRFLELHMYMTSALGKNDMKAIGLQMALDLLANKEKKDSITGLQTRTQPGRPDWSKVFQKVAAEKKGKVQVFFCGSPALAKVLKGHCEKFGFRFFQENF

SMILES strings stand for the structures. Calls of active or inactive are those of the source.

Consider `O=C1NC(=O)C2C1C=CC(C(O)c1cc(C(F)(F)F)cc(C(F)(F)F)c1)N2Nc1ccccn1` (stereo not given), for which the z-score in [1] was -1.87 (inactive); in experiment [3], 0.499 (inactive); in experiment [4], 0.701 (inactive); in [5], -0.0477 (inactive); in experiment [6] it was 0.827 (inactive); in experiment [7] it was -0.822. Moreover, the z-score was -1.17 (inactive) in experiment [8], -1.72 (inactive) in experiment [9] and -2.4 in experiment [10]. Also, in experiment [2], the composite z-score amounted to 0.127.

As for `CC(=O)NCCCC[C@@H]1NC(=O)[C@@H]2C[C@H](C(=O)NCCCCCNC(=O)CS)[C@H](c3cccc(OCCO)c3)N2C1=O`, the z-score in [1] is 1.52 (inactive); in [3], 1.33 (inactive); in experiment [4] it was -0.202 (inactive); in experiment [5], 0.344 (inactive); in [6], -1.85 (inactive); in experiment [7] it was 0.697. Also, the z-score is -1.05 (inactive) in [8], 0.489 (inactive) in [9] and 0.0642 in [10]. In addition, the composite z-score in experiment [2] was 0.0536.

`CC(C)N1C(=O)[C@@]2(Cc3ccccc31)c1ccccc1C(=O)N(Cc1ccccc1Cl)[C@H]2c1ccc(CO)cc1`: the z-score was 0.581 (inactive) in [1]; -0.0086 (inactive) in [3]; -0.513 (inactive) in experiment [4]; 1.23 (inactive) in experiment [5]; -1.78 (inactive) in experiment [6]; 1.17 in [7]. Besides, the values for the z-score in experiment [8], in experiment [9] and in [10] were 0.16 (inactive), 0.946 (inactive) and 1.04, respectively. The composite z-score in experiment [2] is -0.17.

Take `COc1ccc(/C=C/C=O)cc1`: the z-score is 0.0676 (inactive) in experiment [1]; -0.0134 (inactive) in [3]; -0.113 (inactive) in experiment [4]; 0.392 (inactive) in experiment [5]; 0.0327 (inactive) in experiment [6]; -0.416 in experiment [7]. In addition, the z-score was -0.721 (inactive) in experiment [8], -0.379 (inactive) in experiment [9] and 0.589 in experiment [10]. This compound also came in with a composite z-score in [2] of 0.11.

With `C=CCC(OC(C)=O)[C@@H]1[C@@H](N(Cc2cc3ccccc3o2)C(=O)c2cccc3ccccc23)c2cc(OCCCO)ccc2N1C(=O)c1ccc(-c2ccccc2)cc1` (stereo not given in full), the z-score in [1] was 1.45 (inactive); in experiment [3] it was 1.01 (inactive); in [4] it was 0.0907 (inactive); in [5], 0.358 (inactive); in experiment [6], 0.554 (inactive); in experiment [7], 0.332. Further, the z-score in experiment [8] was 0.52 (inactive); in [9], -1.87 (inactive); in experiment [10], -2.43. The same compound returned a composite z-score in [2] of 0.0341.

In the case of `C=CCNC(=O)[C@@H]1[C@H]2C(=O)O[C@H](c3ccccc3)[C@H](c3ccccc3)N2[C@H](c2ccc(O)cc2)[C@@]12C(=O)N(C(=O)OCCOC)c1ccc(C#CCNC(N)=O)cc12`, the z-score is 0.411 (inactive) in experiment [1]; 0.691 (inactive) in [3]; -0.836 (inactive) in [4]; 0.537 (inactive) in experiment [5]; -1.18 (inactive) in experiment [6]; 1.32 in [7]. The z-score in experiment [8] was 1.08 (inactive); in experiment [9], 0.438 (inactive); in experiment [10] it was 0.421. The compound also yielded a composite z-score in experiment [2] of 0.0012.

As to `O=C(c1ccccc1)N1C(=O)[C@]2(COC(c3ccc(OCCCO)cc3)=N2)Cc2ccccc21`, the z-score in [1] was -0.788 (inactive); in experiment [3], 27.1 (active); in [4] it was 17.8 (active); in experiment [5], 3.39 (inactive); in [6], 1.35 (inactive); in experiment [7], -0.394. In addition, the z-score was -0.0343 (inactive) in [8], 0.0715 (inactive) in experiment [9] and -1.69 in [10]. In addition, the composite z-score in [2] worked out at 0.638.

For the compound `CCCC[C@@H]1C[C@H]1[C@@H](NC(=O)c1ccccc1)c1ccc(C(=O)OC)cc1`, the z-score in experiment [1] was -2.42 (inactive); in experiment [3], 12.2 (active); in experiment [4] it was 1.91 (inactive); in experiment [5] it was 0.57 (inactive); in [6] it was 0.643 (inactive); in experiment [7], -0.728. For the same compound, the z-score is -1.14 (inactive) in [8], -2.96 (inactive) in experiment [9] and -0.585 in experiment [10]. This compound also yielded a composite z-score in [2] of 0.357.

`COc1ccccc1CN1C(=O)c2ccccc2[C@@]2(Cc3ccccc3N(CC(C)C)C2=O)[C@@H]1c1ccc(CO)cc1`: the z-score is -0.12 (inactive) in experiment [1]; 0.226 (inactive) in [3]; 0.215 (inactive) in experiment [4]; 0.297 (inactive) in experiment [5]; 0.109 (inactive) in experiment [6]; 0.0317 in experiment [7]. In addition, the results for the z-score in experiment [8], in experiment [9] and in [10] were -0.0964 (inactive), 0.11 (inactive) and 1.12, respectively. The composite z-score in experiment [2] was -0.827.

Regarding `COCCCNC(=O)[C@@H]1c2ccccc2C(=O)N(Cc2ccccc2Cl)[C@H]1c1ccc(CO)cc1`, the z-score in experiment [1] was 2.51 (inactive); in experiment [3] it was 1.62 (inactive); in experiment [4], 0.293 (inactive); in [5], 0.621 (inactive); in experiment [6], 0.11 (inactive); in experiment [7] it was -0.0671. Also, the figures for the z-score in experiment [8], in [9] and in experiment [10] were -0.285 (inactive), 0.986 (inactive) and 0.306, respectively. Further, in experiment [2], the composite z-score was -0.121.

In the case of `C[C@H]1C2[C@H](Cc3ccccc3)NC(=O)[C@]23C(=O)N[C@H](Cc2ccccc2)C(=O)N2CCC[C@H]2C(=O)NC/C=C\C/C=C/C3[C@@H]2O[C@]12C` (stereo not given in full), the z-score was 0.637 (inactive) in experiment [1]; 1.4 (inactive) in experiment [3]; -1.49 (inactive) in experiment [4]; -1.3 (inactive) in experiment [5]; -2.52 (inactive) in [6]; 0.477 in experiment [7]. The z-score is 0.977 (inactive) in [8], 1.14 (inactive) in [9] and 1.73 in [10]. The composite z-score in experiment [2] was -0.026.

Turning to `COCCOC(=O)N1C(=O)[C@@]2(c3cc(C#CCC(C(=O)OC)C(=O)OC)ccc31)[C@H](C(=O)N1CCN(c3ncccn3)CC1)[C@H]1C(=O)O[C@H](c3ccccc3)[C@H](c3ccccc3)N1[C@@H]2c1ccccc1OCCO`, the z-score in [1] is -0.646 (inactive); in experiment [3], 3.14 (inactive); in experiment [4] it was 1.55 (inactive); in experiment [5] it was 0.391 (inactive); in experiment [6], 0.533 (inactive); in experiment [7] it was 0.0555. Further, the z-score in [8] was 1.45 (inactive); in [9] it was 0.851 (inactive); in experiment [10], 1.3. The compound also registered a composite z-score in experiment [2] of 0.312.
